Reference: PubChem BioAssay (NCI)
About 79,000 compounds went through this panel and 15% of them were active in at least one assay; those are over-represented in the sample as a whole. Cut-off read from the data, not from the text of the source: active = growth inhibition above about 70%; inactive = the rest. Where a SMILES comes first, the peptide text is derived from it. [ ]: non-standard residue; d: D form. The star is where a group is joined. ξ: configuration not given here. NMeF = CN[C@@H](Cc1ccccc1)C(=O)O; NMeV = CN[C@H](C(=O)O)C(C)C; ξNMeN = CNC(CC(N)=O)C(=O)O; NMeA = CN[C@@H](C)C(=O)O; ξNMeV = CNC(C(=O)O)C(C)C; Boc = CC(C)(C)OC(=O)*

How the values were obtained:
[1] = NCI Yeast Anticancer Drug Screen. Data for the rad50 strain (AID 155);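 note: 0% = growth of vehicle-only cultures of the same strain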; details: S. cerevisiae rad50 strain growth inhibition; at 50.0 µM; active compounds read high
Outline: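 A DNA repair-deficient yeast mutant serves as the test organism; compound-induced growth inhibition is calculated against vehicle-treated cells.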

[2] = NCI Yeast Anticancer Drug Screen. Data for the mec2-1 strain (AID 157); details: S. cerevisiae mec2-1 strain, at 50.0 µM, active compounds read high
Outline: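 Each compound was tested on mec2-1 yeast, a strain altered in DNA damage repair or cell cycle control. Growth inhibition is reported relative to vehicle.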

[3] = NCI Yeast Anticancer Drug Screen. Data for the sgs1 mgt1 strain (AID 161);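 note: 0% = growth of cultures given vehicle only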; details: S. cerevisiae sgs1 mgt1 strain, at 50.0 µM, active compounds read high
Outline: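 Read-out: growth inhibition vs vehicle controls. Cells: mutant yeast strain deficient in DNA damage repair.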

[4] = NCI Yeast Anticancer Drug Screen. Data for the cln2 rad14 strain (AID 165);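 note: 0% = growth equal to vehicle treated cultures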; details: S. cerevisiae cln2 rad14 strain, at 50.0 µM, active compounds read high
Outline: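 Test compounds were added to cln2 rad14 yeast cultures; inhibition of growth was then determined by comparison with vehicle treatment.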

[5] = NCI Yeast Anticancer Drug Screen. Data for the bub3 strain (AID 167); details: S. cerevisiae bub3 mutant strain, at 50.0 µM, active compounds read high
Outline: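 Inhibition values come from growth of compound-treated mutant yeast normalised to vehicle-treated controls.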

[6] = NCI Yeast Anticancer Drug Screen. Data for the mlh1 rad18 strain (AID 175); details: S. cerevisiae mlh1 rad18 strain growth inhibition; at 50.0 µM; active compounds read high
Outline: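 Inhibition values reflect reduced growth of mutant yeast versus vehicle-treated controls following compound exposure; the mutations affect DNA damage repair.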

Measured: growth inhibition

Cc1nc2ccccc2n1CCC(N)=O
inactive: [1] 24.6% | [2] -2.1% | [3] 6.1% | [4] 12.3% | [5] -26.9% | [6] -2.35%

CN1C(=O)c2ccccc2Cc2c(Cl)ncnc21
inactive: [1] -0.5% | [2] 26.4% | [3] 11.2% | [4] -1.45% | [5] 28.6% | [6] 2.1%

CC(C)(C)OC(=O)Cn1ncn(NC(=O)Cc2ccccc2)c1=S
inactive: [1] -27.6% | [2] -23.9% | [3] 1.05% | [4] -37.2% | [5] -33.5% | [6] -15.7%

c1ccc(CCN(c2ccccc2)c2ccccc2)cc1
inactive: [1] 21.1% | [2] -2.4% | [3] -11.2% | [4] 9.8% | [5] 7.55% | [6] 1.2%

O=C(O)CCC(=O)Nc1cc([N+](=O)[O-])ccc1OCc1ccccc1
inactive: [1] 3.75% | [2] -7.55% | [3] -5.35% | [4] -12.4% | [5] -0.95% | [6] 3.5%

COC(=O)[C@H](C)N(C)C(=O)C(CC(N)=O)N(C)C(=O)[C@H](Cc1ccccc1)N(C)C(=O)[C@@H]1CCCN1C(=O)[C@H](C(C)C)N(C)C(=O)C(C(C)C)N(C)C(=O)[C@@H](NC(=O)OC(C)(C)C)C(C)C (stereo not given in full) (Boc-V[ξNMeV][NMeV]P[NMeF][ξNMeN][NMeA]-OMe)
inactive: [1] -20.1% | [2] -16.6% | [3] -13.9% | [4] 8.9% | [5] 8.65% | [6] -5.4%

COc1cc(C=Nc2ccc(Cl)cc2)ccc1O
inactive: [1] -35.9% | [2] -25.9% | [3] -19.1% | [4] -20.6% | [5] -24.9% | [6] -43.3%

CCOC(=O)c1c(-c2ccc(Cl)cc2)c(C#N)c(=S)n(C2OC(COC(C)=O)C(OC(C)=O)C(OC(C)=O)C2OC(C)=O)c1-c1ccccc1 (stereo not given)
inactive: [1] -1.45% | [2] -3.9% | [3] -6.8% | [4] 25.9% | [5] 17.9% | [6] 4.7%

Nc1nnc2nc(C(C(=O)/C=C\c3cccc(O)c3)c3nc4nnc(N)n4[nH]c3=O)c(=O)[nH]n12
inactive: [1] 30.4% | [2] 15.1% | [3] 19.6% | [4] 1.65% | [5] -5.35% | [6] 19.7%

NC(=O)C12OC1(Cl)CCCC2(Cl)Cl (stereo not given)
inactive: [1] 1.05% | [2] -27.9% | [3] 8.5% | [4] 9.05% | [5] 18% | [6] 18.2%

CCCCCCCCC(CO)CCCCCC (stereo not given)
inactive: [1] 15.9% | [2] -1.05% | [3] 31.4% | [4] 1.65% | [5] -6.4% | [6] 9.15%

O=C(CCn1[nH]c(=O)c(Cl)c(Cl)c1=O)NOCCCc1ccccc1
inactive: [1] 0.3% | [2] -21.7% | [3] -8.5% | [4] -7.95% | [5] 4.3% | [6] -11.6%

c1ccc2c(c1)cc1n2CCc2c-1[nH]c1ccccc21
inactive: [1] 26.2% | [2] 18.6% | [3] 4.2% | [4] 18.1% | [5] 19.9% | [6] 20.9%

CCCCCCCCCCCSc1ccc2ccccc2c1
inactive: [1] 5.75% | [2] 14.7% | [3] 6.75% | [4] -20.5% | [5] -18.6% | [6] 5.3%

C/C=C/C=C/C=N\O
inactive: [1] 16.6% | [2] 3.1% | [3] -6.65% | [4] -2.8% | [5] -1.45% | [6] 6.8%

Nc1ccc(C(=O)Nc2ccc(C(=O)Nc3ccc4c(O)cc(S(=O)(=O)O)cc4c3)cc2)cc1
inactive: [1] -6.3% | [2] -6.65% | [3] -4.6% | [4] -34.3% | [5] -4.7% | [6] 12.8%

FC(F)/C=C\c1ccccc1
inactive: [1] 8.85% | [2] -4.55% | [3] -10.4% | [4] -19.8% | [5] -16.9% | [6] 6.9%

O=C(COc1cccc(Cl)c1)Nc1ccc(Cl)cc1
inactive: [1] -0.5% | [2] -26.7% | [3] -18.9% | [4] -13.8% | [5] 17.4% | [6] 4.3%

C/C(=C\c1ccccc1)C(=O)c1ccccc1
inactive: [1] -0.45% | [2] 3.85% | [3] 1.3% | [4] -3.15% | [5] 3.45% | [6] 20%

COc1ccc(C(C)S(=O)(=O)c2ccccc2)cc1OC (stereo not given)
inactive: [1] 6.2% | [2] 8.8% | [3] -2.9% | [4] -5.9% | [5] 6.1% | [6] 5.5%

CCCS(=O)(=O)N1CC(C)OC(C)C1 (stereo not given)
inactive: [1] 2.35% | [2] -16.9% | [3] 3.5% | [4] -7.1% | [5] -10.7% | [6] 3.2%

O=c1[nH]nc(Sc2ccccc2)c2nncn12
inactive: [1] 15.7% | [2] -1.05% | [3] -5.45% | [4] -16.6% | [5] -4.7% | [6] 24.6%

CC1=N/C(=C\c2ccc(N)cc2)C(=O)N1Nc1nnc(NN2C(=O)/C(=C/c3ccc(N)cc3)N=C2C)c2ccccc12
inactive: [1] -11.7% | [2] -13.3% | [3] 1.2% | [4] 7.35% | [5] -30.4% | [6] -2.35%

COc1nc2nccc-2c2occn12
inactive: [1] -29.4% | [2] -11.2% | [3] -16.8% | [4] -27.5% | [5] -9.6% | [6] -29.1%

COc1ccc(/C=C2/CSC/C(=C/c3ccc(OC)c(OC)c3)C2=O)cc1OC
inactive: [1] -16.2% | [2] 11.7% | [3] 6.8% | [4] -40.8% | [5] 10.2% | [6] -1.35%

CC(C)S1=C2C(=O)CC(C)(C)CC2=Nc2ccccc21 (stereo not given)
inactive: [1] 7.65% | [2] -0.65% | [3] 2.95% | [4] -1.45% | [5] 15.8% | [6] -27.9%

NC(=O)C(=O)C(c1ccccc1)S(=O)(=O)Cc1ccccc1 (stereo not given)
inactive: [1] -59.5% | [2] -39.1% | [3] -40.3% | [4] -13.7% | [5] -25.4% | [6] -32.1%

Cc1cccc[n+]1CC(=O)c1ccccc1
inactive: [1] 17.2% | [2] 31.2% | [3] 34.5% | [4] -3.65% | [5] 18.6% | [6] 20.9%

COC(=O)c1ccccc1/C=C1\SC(=S)NC1=O
inactive: [1] -1.6% | [2] 6.3% | [3] 17.9% | [4] -9.85% | [5] -4.95% | [6] -0.7%

N#Cc1c(-c2ccccc2)c(C#N)c(=O)n(N)c1N
inactive: [1] -6.7% | [2] -0.8% | [3] 7.35% | [4] 2.5% | [5] 23.1% | [6] 16.9%

Cc1cc(=O)[nH]c2[nH][nH]c(=O)c12
inactive: [1] -12.3% | [2] -28.6% | [3] -43.6% | [4] -7.35% | [5] 2.85% | [6] -8.8%

CC(=O)NC1=CC(=O)c2cc(C)cc(O)c2C1=O
inactive: [1] 23.3% | [2] 21.9% | [3] 20.1% | [4] 16.2% | [5] 28.1% | [6] -14.6%

N#Cc1nc(CC(=O)c2ccncc2)c(CC(=O)c2ccncc2)nc1C#N
inactive: [1] 8% | [2] 11.9% | [3] 35.9% | [4] 13.5% | [5] -10.9% | [6] 53.1%

Oc1cc(O)c2c(c1)O[C@@H](c1ccc(O)c(O)c1)[C@H](O)C2
inactive: [1] 5.75% | [2] -37.4% | [3] 0.2% | [4] 6.15% | [5] -12.7% | [6] 7.55%

Cc1ccc(O)c(C(=O)c2ccccc2C(=O)O)c1
inactive: [1] 15% | [2] -11.9% | [3] -6.95% | [4] 44.4% | [5] 4.9% | [6] 22.4%

Cc1cn(C2CC(O)C(CO)O2)c(=O)nc1N1CCCC1 (stereo not given)
inactive: [1] -4.2% | [2] -7.4% | [3] -12.9% | [4] -8.55% | [5] -0.4% | [6] 0.55%

CN(C)CC1CCCCCCCCCC(CN(C)C)C1=O (stereo not given)
inactive: [1] -26.4% | [2] 19.9% | [3] -11.3% | [4] -1.6% | [5] -21.4% | [6] 66.7%

COc1ccc2c(c1)C(N)=C(c1ccccc1OC)C2=O
inactive: [1] -8.45% | [2] 3.9% | [3] 4.95% | [4] -8.15% | [5] -7.4% | [6] -38.5%

CCC(=O)c1c(NOC2OCC(OC(C)=O)C(OC(C)=O)C2OC(C)=O)nc(OC)n(C)c1=O (stereo not given)
inactive: [1] -18.3% | [2] -0.65% | [3] -35.2% | [4] 9.6% | [5] -24.8% | [6] -11.5%

CCOC(=O)C1=C(C(C)=O)C(c2ccc(OC)c(OC)c2)C(C(C)=O)=C(C(=O)OCC)N1
inactive: [1] 35.5% | [2] 12.9% | [3] 8.9% | [4] 35% | [5] -4.95% | [6] 8.55%
